Experimental data published in the supplement of paper PMC6555819.

tested on: VDR:RXRa (NR concentration 270 nM, RXRa partner concentration 90 nM); experiment: PBM binding z-score (relative to random genomic background probes); higher = stronger binding; sequences stand for … in GC…GCGATTGACAGCGTAGAATGAAGG
Description: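 Protein-binding microarray (Agilent 4x180K custom design, double-stranded 60-nt probes: 5' GC cap, 34-nt variable region, 24-nt constant primer region; full probe sequence given). Purified or IVT nuclear receptor:RXRα heterodimers (3:1 NR:RXRα, mostly 270:90 nM) or homodimers were incubated for 1 h in PBS with 2% milk and no ligand, then detected with Alexa488 antibodies. Fluorescence from o1-orientation probes (~5 replicates averaged) was converted to z-scores against 500 random hg19 background probes. Variable regions are seed direct-repeat (DR0–DR5) sites, all their single-nucleotide variants and half-site ablations.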

Q: How did the PBM binding z-score turn out when CGAACTAGGTCAGAACAGGGCAGTGAAGGATGAT was run?
A: 0.903

Q: For AAAGACAGGTGAGTGAAGGTAACTCAGCTGGACG, which PBM binding z-score is on record?
A: -0.172

Q: How did the PBM binding z-score turn out when CTCGAAAGGTCGGTTGAGGGGAGTATACGGATAA was run?
A: 1.24

Q: CCGAGCAGGCCAGGGTCACTCAAGCATTTCGCTT was tested. Which PBM binding z-score did it give?
A: 2.6

Q: GCGACTGGGGCAAAGCAGGTTACCATTAGGTTGG was tested. Which PBM binding z-score did it give?
A: -0.0809

Q: CGTCCAAGGTCAACGTCAGTGAAAGAGACTCGAA was tested. Which PBM binding z-score did it give?
A: 4.05

Q: AGTCAAATTTCAGGACGAGGTAACGTAAAGCACG was tested. Which PBM binding z-score did it give?
A: -0.0744

Q: Which PBM binding z-score does the source give for CAGCCTAGGTCAGAGCCAGTATAGGAGGAACGTT here?
A: 0.207

Q: For CCTCCGAGGACAACAGGAGGTCAGAGCTGCCAGA, which PBM binding z-score is on record?
A: 2.27

Q: Which PBM binding z-score does the source give for CGAACGAGGGCTTGAGTTGATAGCAAATGCCGAT here?
A: -0.282

Q: For CCTTACGGGTCACGAGCTTATAGCACGACGAGCG, which PBM binding z-score is on record?
A: 3.95

Q: How did the PBM binding z-score turn out when CGTCCAAGCTCAATGCTAGGTCAGTGAAAGCATT was run?
A: -0.0498

Q: Which PBM binding z-score does the source give for CCTAGTTGGTCAGGAGGTCACACAACGGATATGA here?
A: 3.97

Q: How did the PBM binding z-score turn out when ACTCGGAGGACAAAGGTCAGAGGTACGCCAGTGA was run?
A: 3.52

Q: TAACCAAGGTGAAAGGTCGTTGATGCACGCCTTG was tested. Which PBM binding z-score did it give?
A: 3.38

Q: Which PBM binding z-score does the source give for CCGACTGGGGCAAGGTTACCATCACGCACAGCCA here?
A: -0.00962

Q: With TCTTGTAGATCAATAGAGGTTTAGAAAGTGCGCT as the sequence, how does the PBM binding z-score read?
A: 0.618

Q: Which PBM binding z-score does the source give for TCATATAGGTAAATGCGAGGTGAAAGTCCGATCT here?
A: 1.32

Q: How did the PBM binding z-score turn out when CGTGCAAGGTCAATGCTAGGTCAGTGAAAGCATT was run?
A: 5.24

Q: Which PBM binding z-score does the source give for TTACCAAGGTGAGCTGAGGTCGATGATCCAACTC here?
A: 2.51

Q: For CCTTACGGGTCACAGACAGGTTATAGCATTTGGA, which PBM binding z-score is on record?
A: 4.06

Q: With TCTGCTAGGTCAACGATGGCCAGCTAATCTGCTA as the sequence, how does the PBM binding z-score read?
A: 1.13

Q: For TCTGCTAGGTCAACGATGGTCAGATAATCTGCTA, which PBM binding z-score is on record?
A: 1.78

Q: How did the PBM binding z-score turn out when ATCGAAAGATCGAAGGTGAGTATACCCACCCGAA was run?
A: 0.0219

Q: For GCTGCTAGGTCAACTGATGGGCAGCTAAAGCTCG, which PBM binding z-score is on record?
A: 1.09

Q: For TAGCATAGGTCAGATCGGGCCAGTATACGCTATA, which PBM binding z-score is on record?
A: 1.77

Q: ACTTACGGGTCGACGAGGTTATAGCACGCGTATA was tested. Which PBM binding z-score did it give?
A: 6.05

Q: For ATCGAAAGGTTGAAGGTGAGTATACCCACCCGAA, which PBM binding z-score is on record?
A: 0.806

Q: For CGTCCAAGGTCAAGATCAGTGAAAGAGACTCGAA, which PBM binding z-score is on record?
A: 3.61

Q: TAGCCTAGGTCATTCAAGGGCCAGTATAGAAAGC was tested. Which PBM binding z-score did it give?
A: 2.89

Q: TCATATAGGTAAAAGTGAAAGTCGAACGATATGA was tested. Which PBM binding z-score did it give?
A: 0.265

Q: For CGTCCAAGGTCAATGCTAGGTCCGTGAAAGCATT, which PBM binding z-score is on record?
A: 3.86

Q: Which PBM binding z-score does the source give for CCTACTGGGCCAAAAGGGTCATTGATGCCGATAA here?
A: 4.44

Q: With CCGACTGGGGCAGAAAGGTTCCCATACCATCCGG as the sequence, how does the PBM binding z-score read?
A: -0.573

Q: How did the PBM binding z-score turn out when TTACCAAGGTAAGCTGAGGTCGTTGATCCAACTC was run?
A: 2.84

Q: For GCGACTGGGGCAAAGCAGGTTACCAGAAGGTTGG, which PBM binding z-score is on record?
A: 0.13

Q: Which PBM binding z-score does the source give for AGAACGCGGGCACGCTGAGTTGATAGCAGAGTAG here?
A: -0.403

Q: How did the PBM binding z-score turn out when TCTTGTAGAACAACAGGAGGTTAAGAAAGATCGA was run?
A: 0.492

Q: For CAAACTAGATCACAGAGGTCAAAGTCCGTGCGTA, which PBM binding z-score is on record?
A: 5.7

Q: For CCTATTAGTTGACGATAAGGGCAACCGAAGCTCG, which PBM binding z-score is on record?
A: 0.128
